Compounds with a hit are over-represented: about 3.2% of the library has one in this group of screens.
EBV LMP1 NFkB: Epstein-Barr LMP1 NF-kappaB reporter inhibition; LMP1-induced NF-kappaB luciferase reporter cells, luminescence; AID 504558; 350,000 compounds, 0.69% hits; inhibition, % at 12.5 µM; in the data active means inhibition above about 41%; inconclusive means no clear call, values can overlap the other calls
LGR2 inh: blocks bursicon-induced cAMP signaling via Drosophila LGR2; HEK293 LGR2, CRE-luciferase, bursicon-stimulated, 4 h; inhibition, % at 9.99 µM; 380,000 compounds, 0.35% hits;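 active means drop in luminescence signal, shown as inhibition above about 50% in the replicate tests, limit read from the data, passing the limit was not always enough; inconclusive means probably only some replicates passing the limit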;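 further: agonist challenge used bursicon conditioned medium at about half maximal strength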
TROY signal inh: blocks TROY-dependent signaling in reporter cells | inhibition, % at 10 µM | 360,000 compounds, 0.98% hits | Q293 LMP1-TROYcd NF-kB luciferase reporter, 4 h;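 active means compounds whose plate-normalised and pattern-corrected inhibition of the luciferase reporter signal at the single screening dose is 50% or more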
PAX8 reporter: PAX8 transcriptional activity inhibition; RMG-I TPO-luciferase reporter, SteadyGlo, 24 h; inhibition, % at 12.6 µM; 360,000 compounds, 1.2% hits; AID 652154;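 active means mean replicate inhibition at least 60% with every replicate also reaching 60%; inconclusive means only one of the two criteria is met; inactive means mean below 60% and not all replicates reaching 60%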;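 further: luciferase light reporting Pax8 driven TPO promoter activity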
EWS-Fli block: EWS/Fli transcriptional activity inhibition | A673 NR0B1-luciferase reporter, viability-normalised | inhibition, % at 12.6 µM | 350,000 compounds, 0.67% hits;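 active means mean inhibition of at least 50% after viability correction, with every replicate also passing that limit; inconclusive means mean reaches 50% but only one of two replicates passes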;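 further: firefly luciferase signal divided by Alamar Blue viability fluorescence both relative to DMSO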
TWEAK-Fn14 inh: inhibitors of TWEAK-Fn14 interaction signaling; 360,000 compounds, 2% hits; TWEAK-stimulated Fn14 reporter cells, luciferase luminescence, 8 h; inhibition, % at 10 µM; in the data active means inhibition above about 50%
Hits are given with their value; - = inactive; ? = inconclusive; . = no result given.

SMILES	EBV LMP1 NFkB	LGR2 inh	TROY signal inh	PAX8 reporter	EWS-Fli block	TWEAK-Fn14 inh
O=C(Cc1ccncc1)N1CCCCN2[C@@H](CO)[C@@H](c3ccc(C#Cc4ccccc4F)cc3)[C@@H]2C1	.	-	.	-	-	.
Oc1ccc(O)c2c1C1(Cl)C(Cl)=C(Cl)C2(Cl)C1(Cl)Cl	-	-	52	-	-	-
NC(N)=N/N=C/c1ccc(N(c2ccccc2)c2ccccc2)cc1	-	52	69	81	58	-
O=c1[nH]c2ccccc2n1C1CCN(C(c2cc3ccccc3o2)c2nnnn2-c2ccc3c(c2)OCCO3)CC1 (centres undefined)	.	96	67	103	-	78
O=C1CNC[C@@H]2[C@H](c3ccc(Br)cc3)[C@@H](CO)N12	.	-	.	-	-	.
N=Cc1c(O)n(-c2ccc(C34CC5CC(CC(C5)C3)C4)cc2)c(=O)[nH]c1=O	-	-	54	-	.	67
O=C(Cc1cccnc1)N1CCCCN2[C@H](CO)[C@@H](c3ccc(C#CC4CC4)cc3)[C@H]2C1	.	.	.	-	-	.
C[C@]12CCC3C(CC[C@H]4C[C@@H](O)CC[C@]34C)[C@H]1C=CC2=O (some centres undefined)	-	-	-	-	-	-
COc1ccc(NC2Oc3cc4c(cc3C(c3cc(OC)c(OC)c(OC)c3)C2C)OCO4)cc1 (centres undefined)	-	-	-	-	54	-
[O-]c1ccccc1-[n+]1c(-c2ccccc2)cc(-c2ccccc2)cc1-c1ccccc1	-	-	-	90	-	-
O=C(O)[C@@H]1[C@@H](CO)[C@@H]2Cn3c(cccc3=O)[C@H]1N2C(=O)c1ccccc1	.	-	.	.	-	.
COC(=O)C1CN(C#N)N(c2ccc(Cl)cc2)C12c1ccccc1-c1ccccc12 (centres undefined)	-	100	90	.	.	92
CCCOP(=O)(OCCC)C(NC(=O)c1ccccc1)=C(Cl)Cl	-	-	-	-	-	-
CNC(=O)Nc1ccc(C(=O)N/N=C\C23CC[C@@H](O)CC2(O)CC[C@@H]2[C@@H]3CCC3(C)C(C4=CC(=O)OC4)CCC23O)cc1 (some centres undefined)	-	-	-	-	-	-
CC1=C2C(=O)C3C(CC=C4CC(O)CCC43C)C2CCC12OC1CC(C)CNC1C2C (centres undefined)	-	-	-	-	-	97
Cc1cccc(C)c1-n1nnnc1C(c1cccc2ccccc12)N1CCC(n2c(=O)[nH]c3ccccc32)CC1 (centres undefined)	.	-	-	-	-	-
C/C=C/c1ccc([C@H]2[C@@H](CO)N3CCCCN(C(=O)Cc4ccncc4)C[C@@H]23)cc1	.	-	.	-	-	.
O=C(O)[C@@H]1[C@@H](CO)[C@@H]2Cn3c(ccc(C4=CCCC4)c3=O)[C@H]1N2C(=O)Cc1ccccn1	.	-	.	.	-	.
COc1ccc(-[n+]2c(-c3ccccc3)cc(-c3ccc(C)cc3)cc2-c2ccccc2)cc1	-	-	-	106	-	61
CC12CC[C@H]3[C@@H](CCC4(O)C[C@H](O)CCC34/C=N/NC(=O)Cc3ccccc3)C1(O)CCC2C1=CC(=O)OC1 (some centres undefined)	-	-	-	-	-	-
OC[C@@H]1[C@@H]2c3ccccc3NC[C@@H]2N1Cc1cccnc1	.	-	.	-	-	.
COc1ccc(C(c2nnnn2C2CCCC2)N2CCC3(CC2)C(=O)NCN3c2ccccc2)cc1 (centres undefined)	.	-	56	-	-	-
C=CCN1C(=O)NC(=O)/C(=C/C=C/c2ccccc2)C1=O	-	.	-	-	-	-
O=C1NC(=O)N(CCc2ccc(F)cc2)C(=O)/C1=C\C=C\c1ccccc1	-	-	-	-	-	98
CCN(CCCl)c1cc(CN(C)C)cc(NC(=O)c2ccc(C(=O)Nc3cc(CN(C)C)cc(N(CC)CCCl)c3)cc2)c1	87	95	54	108	60	99
SMILES	EBV LMP1 NFkB	LGR2 inh	TROY signal inh	PAX8 reporter	EWS-Fli block	TWEAK-Fn14 inh
CC(C)c1ccc(C(c2c(O)c3ccccc3oc2=O)c2c(O)c3ccccc3oc2=O)cc1	-	-	68	-	-	-
COc1cc(C2c3cc(O)c(OC)cc3CC3C(=O)OCC32)ccc1O (centres undefined)	-	-	-	.	-	-
O=C(NN=Cc1ccc(N(CCCl)CCCl)cc1)c1cccc([N+](=O)[O-])c1	-	-	-	-	-	-
O=C(c1ccc(Cl)cc1)C12CN3CN(CN(C3)C1)C2	-	.	.	.	.	63
O=C1CNC[C@H]2[C@H](c3ccc(Br)cc3)[C@@H](CO)N12	.	-	.	-	-	.
Cc1cc(N(CCCl)CCCl)ccc1/C=N/NC(=O)c1ccco1	53	.	-	.	.	-
Cc1ccc(N2C(=O)NC(=O)/C(=C\C=C\c3ccco3)C2=O)cc1C	-	-	-	-	72	-
COC(=O)[C@@H]1[C@@H](CO)[C@@H]2Cn3c(ccc(C4=CCCCC4)c3=O)[C@H]1N2C(=O)NC(C)C	.	-	.	-	-	.
N#Cc1ccc2nc(-c3ccc(CN4CCC(n5c(=O)[nH]c6ccccc65)CC4)cc3)c(-c3ccccc3)nc2c1	.	-	-	91	-	-
CCOc1ccccc1OCC(=O)Nc1ccc(Cl)cc1C(=O)c1ccccc1	-	-	-	-	-	-
N#Cc1cccc(-c2ccc([C@@H]3[C@@H](CO)N4CCCCN(C(=O)Cc5ccccc5)C[C@@H]34)cc2)c1	.	-	.	-	-	.
CC(N)C(=O)NC1C2C(=C(O)CC(O)C2O)C(=O)OC1(C)C(Cl)Cl (centres undefined)	85	99	78	121	?	96
CCOC(=O)[C@]12Cc3cc(C)ccc3[C@H]1N(CCC(=O)OC)C(=O)c1ccccc12	.	53	-	-	-	-
O=C(Cc1ccccn1)N1CCCCN2[C@H](CO)[C@@H](c3ccc(C#Cc4ccccc4)cc3)[C@H]2C1	.	-	.	-	-	.
Cc1cccc(N2C(=O)NC(=O)/C(=C\c3cccn3-c3ccc(Cl)cc3)C2=O)c1	-	60	-	.	.	61
CC1(CCCc2ccc(N(CCCl)CCCl)cc2)NC(=O)NC1=O (centres undefined)	48	-	-	-	-	-
O=c1[nH]c2ccccc2n1C1CCN(C(c2cccs2)c2nnnn2Cc2ccccc2)CC1 (centres undefined)	.	-	-	87	-	-
CCCCCn1c(NC(=O)c2ccco2)c(C(=O)OCC)c2nc3ccccc3nc21	-	.	62	.	.	81
Nc1ccc(C2(c3ccc(N)cc3)c3ccccc3-c3ccccc32)cc1	-	-	-	-	-	83
COC(=O)[C@H]1N[C@H]2c3ccc(C4=CCCC4)c(=O)n3C[C@H]2[C@@H]1CO	.	-	.	.	-	.

Screening data from PubChem BioAssay.
